Experimental data reported in PubChem BioAssay AID1159580 (chemical genetic matrix, 2015).
Screen size: about 5,500 compounds; about 2,000 (36%) were called active. Inconclusive results (about 18%) are left out. Rule as the data show it: active = normalized growth mostly below about 0.91 (no sharp cut-off); inconclusive = no clear call, values can overlap the other calls; inactive = mostly above about 0.92. The list shows a part of the results.

Test: chemical genetic growth profiling, strain panel (AID 1159580);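 also: tested at 20 µM; growth read once vehicle control cultures reached saturation at 30 °C; 1 = growth at the plate median or of vehicle wells; lower values mean less growth of the strain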
Settings: growth OD
[1] = S. cerevisiae deletion strains, locus YAL013W, strain DEP1, active compounds read low
[2] = S. cerevisiae deletion strains, locus YDR150W, strain NUM1, active compounds read low
[3] = S. cerevisiae deletion strains, locus YGR229C, strain SMI1, active compounds read low
[4] = S. cerevisiae deletion strains, locus YJR075W, strain HOC1, active compounds read low
[5] = S. cerevisiae deletion strains, locus YMR263W, strain SAP30, active compounds read low
[6] = S. cerevisiae deletion strains, locus YMR307W, strain GAS1, active compounds read low
[7] = S. cerevisiae deletion strains, locus YNL322C, strain KRE1, active compounds read low
[8] = S. cerevisiae deletion strains, locus YPL241C, strain CIN2, active compounds read low
[9] = S. cerevisiae deletion strains, locus YBR229C, strain ROT2, active compounds read low
[10] = S. cerevisiae deletion strains, locus YDL101C, strain DUN1, active compounds read low
[11] = S. cerevisiae deletion strains, locus YDL134C, strain PPH21, active compounds read low
[12] = S. cerevisiae deletion strains, locus YEL061C, strain CIN8, active compounds read low
[13] = S. cerevisiae deletion strains, locus YGR078C, strain PAC10, active compounds read low
[14] = S. cerevisiae deletion strains, locus YHR030C, strain SLT2, active compounds read low
[15] = S. cerevisiae deletion strains, locus YHR087W, strain rtc3, active compounds read low
[16] = S. cerevisiae deletion strains, locus YJR043C, strain POL32, active compounds read low
[17] = S. cerevisiae deletion strains, locus YLR039C, strain RIC1, active compounds read low
[18] = S. cerevisiae deletion strains, locus YLR058C, strain SHM2 (second series), active compounds read low
[19] = S. cerevisiae deletion strains, locus YLR085C, strain ARP6, active compounds read low
[20] = S. cerevisiae deletion strains, locus YLR262C, strain YPT6, active compounds read low
[21] = S. cerevisiae deletion strains, locus YML094W, strain GIM5, active compounds read low
[22] = S. cerevisiae deletion strains, locus YMR219W, strain ESC1, active compounds read low
[23] = S. cerevisiae deletion strains, locus YNL153C, strain GIM3, active compounds read low
[24] = S. cerevisiae deletion strains, locus YNL298W, strain CLA4 (second series), active compounds read low
[25] = S. cerevisiae deletion strains, locus YNR030W, strain Alg12, active compounds read low
[26] = S. cerevisiae deletion strains, locus YPL055C, strain LGE1, active compounds read low
[27] = S. cerevisiae deletion strains, locus YPR135W, strain CTF4, active compounds read low

Measured: normalized growth

CC1(C)CCC=[N+]1[O-]
inactive: [1] 1 | S. cerevisiae deletion strains, locus YAL040C, strain CLN3, active compounds read low 1.04 | S. cerevisiae deletion strains, locus YCL061C, strain MRC1 (second series), active compounds read low 1.01 | [2] 1 | S. cerevisiae deletion strains, locus YDR363W, strain ESC2, active compounds read low 1.02 | S. cerevisiae deletion strains, locus YER002W, strain NOP16, active compounds read low 0.98 | [3] 1.05 | [4] 1.03 | [5] 1 | [6] 1.01 | S. cerevisiae deletion strains, locus YNL175C, strain NOP13, active compounds read low 0.993 | S. cerevisiae deletion strains, locus YNL197C, strain WHI3, active compounds read low 1.01 | S. cerevisiae deletion strains, locus YNL224C, strain SQS1, active compounds read low 1 | [7] 1.01 | S. cerevisiae deletion strains, locus YOR083W, strain WHI5 (second series), active compounds read low 1.03 | [8] 1

CCOC(=O)CSc1nc2cc(C(F)(F)F)cnc2n1C
inactive: [1] 0.984 | [9] 0.98 | [10] 1.01 | [11] 0.975 | [2] 0.99 | [12] 0.993 | [13] 0.983 | [3] 1.01 | [14] 0.909 | [15] 0.96 | [16] 0.988 | [4] 0.997 | S. cerevisiae deletion strains, locus YKL190W, strain CNB1, active compounds read low 1.01 | [17] 1.05 | [18] 0.985 | [19] 1.04 | [20] 1.03 | [21] 0.952 | [22] 0.989 | [5] 0.99 | [6] 1.19 | [23] 1 | [24] 0.961 | [7] 0.982 | [25] 0.988 | S. cerevisiae deletion strains, locus YOL006C, strain TOP1, active compounds read low 0.942 | [26] 0.981 | [8] 1.07 | [27] 0.912

COC(OC)c1cc(=O)[nH]c(=S)[nH]1
inactive: [1] 1.01 | [9] 1.02 | [10] 1 | [11] 1.02 | [2] 0.918 | [12] 1.04 | [13] 1.03 | [14] 1.06 | [15] 1.01 | S. cerevisiae deletion strains, locus YJL187C, strain SWE1, active compounds read low 1.02 | [16] 1.01 | [4] 1.01 | [17] 1.07 | [18] 1.01 | [19] 1.11 | [20] 1.03 | [21] 1.02 | [22] 1.01 | [5] 1.03 | [6] 1.12 | [23] 1.01 | [24] 1.08 | [7] 1.01 | [25] 1.02 | [26] 0.935 | [8] 0.913 | [27] 1.03 | S. cerevisiae strains, strain wild type, active compounds read low 1.01
